Assay outcomes: PubChem, National Center for Advancing Translational Sciences (NCATS)
TGFb SMAD3 inh: qHTS for Inhibitors of TGF-b | AID 588855, 2011 | HepG2 CAGA-GFP TGF-b/SMAD3 reporter, GFP fluorescence, 18 h; TGF-beta stimulated, 500 pg/mL final | 1.2% of 410,000 active | Potency, µM (highest dose often 46.1 µM), without a hit: top-dose activity, negative = inhibition, usual class: inhibitors; further: potency means the concentration at half of the fitted maximal effect; on the % scale 0 is the no-effect control and ±100 the full control effect; nearly all actives have a fitted effect of over 65% in size
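Smad-responsive CAGA-GFP expression was quantified in HEPG2 cells exposed to compounds and 500 pg/mL final TGF-beta for 18 h at 37 degrees C; unstimulated wells defined full inhibition.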
TDP1 inh: qHTS Assay for Inhibitors of Tyrosyl-DNA Phosphodiesterase (TDP1); 0.28% of 350,000 active; AID 485290, 2010; Tyrosyl-DNA phosphodiesterase 1 (Homo sapiens), Q9NUW8; Potency, µM (titrated, usually from 130 µM), for inactives: at the highest dose activity change, negative = inhibition, hits mostly inhibitors; recombinant TDP1, AlphaScreen DNA substrate cleavage; further: potency means the concentration at half of the fitted maximal effect; on the % scale 0 is the no-effect control and ±100 the full control effect; nearly all actives have a fitted effect of over 40% in size
Target sequence (Q9NUW8 whole entry, looked up): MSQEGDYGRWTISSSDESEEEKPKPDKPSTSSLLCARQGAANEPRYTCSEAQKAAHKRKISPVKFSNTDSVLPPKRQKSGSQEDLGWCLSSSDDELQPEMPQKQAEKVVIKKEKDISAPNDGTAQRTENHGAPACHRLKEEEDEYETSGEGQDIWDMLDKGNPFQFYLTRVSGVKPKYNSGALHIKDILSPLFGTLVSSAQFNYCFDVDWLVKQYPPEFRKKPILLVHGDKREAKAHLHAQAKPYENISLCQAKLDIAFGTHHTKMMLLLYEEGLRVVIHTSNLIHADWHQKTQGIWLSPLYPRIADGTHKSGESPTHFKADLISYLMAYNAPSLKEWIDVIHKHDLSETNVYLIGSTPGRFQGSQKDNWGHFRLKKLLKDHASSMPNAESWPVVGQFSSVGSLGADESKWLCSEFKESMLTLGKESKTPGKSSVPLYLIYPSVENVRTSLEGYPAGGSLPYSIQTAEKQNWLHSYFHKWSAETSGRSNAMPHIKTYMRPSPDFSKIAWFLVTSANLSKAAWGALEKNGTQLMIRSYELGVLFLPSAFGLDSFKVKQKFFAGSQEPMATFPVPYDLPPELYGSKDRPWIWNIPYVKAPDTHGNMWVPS
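Signal: AlphaScreen proximity between streptavidin donor and anti-FITC acceptor beads on intact substrate. Reaction: Tdp1 1 nM, substrate 15 nM final, 5 min RT after 15 min compound preincubation.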
IL1B secr inh: qHTS for Inhibitors of Inflammasome Signaling: IL-1-beta AlphaLISA Primary Screen | 4.7% of 360,000 active | AID 743279, 2014 | activity change, % at 57.5 µM | THP-1 LPS/ATP IL-1B secretion, AlphaLISA, 16 h; stronger effect = lower value; in the data active means activity change below about -50%; inconclusive means mostly about -30% to -49%; further: on the % scale 0 is the no-effect control and ±100 the full control effect
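Secreted IL-1B measured by AlphaLISA bead assay after 16 h compound exposure of THP-1 cells; compounds (final up to 57.5 uM) added 1 h before LPS (250 ng/mL) and ATP (1.25 mM) stimulation; lower signal means less secretion.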
HepG2 viability: qHTS for Inhibitors of TGF-b: Cytotox Counterscreen | HepG2 CAGA-GFP viability, ATP luminescence, 18 h | 0.76% of 410,000 active | Potency, µM (highest dose often 46.1 µM), inactives show at the top dose activity change, negative = cytotoxicity, usual class: cytotoxic; further: potency means the concentration at half of the fitted maximal effect
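CellTiter-Glo luminescence gave cytotoxicity after 18 hours at 37 degrees C. The cells were HepG2 CAGA-GFP in 1% FBS DMEM, stimulated with 500 pg/mL TGF-beta after compound addition. %Activity was normalised to no-cell wells (complete cell-killing) and DMSO (no toxicity), and curves were fitted and classified.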
DT40 TDP1 no CPT: qHTS for Inhibitors of human tyrosyl-DNA phosphodiesterase 1 (TDP1): qHTS in cells in absence of CPT | DT40 Tdp1-/- hTDP1 cells, no CPT, ATP luminescence, 48 h | Potency, µM (doses to about 46.2 µM), without a hit: top-dose activity change, negative = growth inhibition, hits mostly inhibitors | 15% of 420,000 active | AID 686978, 2013; further: potency means the concentration at half of the fitted maximal effect; on the % scale 0 is the no-effect control and ±100 the full control effect; nearly all actives have a fitted effect of over 55% in size
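Cells were dispensed at 400 per well, compounds added by pin tool, plates incubated ≥48 hr at 37 °C, then CellTiter-Glo added for 30 min at room temperature before luminescence reading. Line: DT40 Tdp1-/- complemented with hTDP1; camptothecin omitted.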
TDP1 cell CPT: qHTS for Inhibitors of human tyrosyl-DNA phosphodiesterase 1 (TDP1): qHTS in cells in presence of CPT; Potency, µM (top dose mostly 46.2 µM), inactives show at the top dose activity change, negative = growth inhibition, usual class: inhibitors; chicken DT40 Tdp1-/-;hTDP1 cells + 20 nM CPT, ATP luminescence, 48 h; 12% of 420,000 active; further: potency means the concentration at half of the fitted maximal effect; on the % scale 0 is the no-effect control and ±100 the full control effect; nearly all actives have a fitted effect of over 55% in size
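Chicken DT40 Tdp1-/- cells complemented with human TDP1, 400 cells/well, exposed to compounds plus 20 nM camptothecin for at least 48 h at 37 C; viability read as ATP content by CellTiter-Glo luminescence.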
Numbers without * were called inactive; ? = inconclusive; nt = no result shown; [ ] = remark or other dose. Rows were chosen to be rich in hits. Some 18% of all compounds tested hit in one or more screens of this group. Unless noted, the call rests on the fitted dose curve; in most records, active means well fitted curve in the direction sought with a large enough effect; inconclusive means small, poorly fitted or top-dose-only effect, or another doubt; inactive means no such curve, though single readings can be large; an effect the other way counts as inactive or inconclusive.

SMILES	TGFb SMAD3 inh	TDP1 inh	IL1B secr inh	HepG2 viability	DT40 TDP1 no CPT	TDP1 cell CPT
CCOc1ccc(OCC)c(-c2c(=O)n(OCc3ccc(C(C)(C)C)cc3)c3ccccc3[n+]2[O-])c1	2%	2%	-29	-1%	18µM*	21µM*
O=C(c1ccccc1F)N1CCN(c2ccc([N+](=O)[O-])c3ncccc23)CC1	-26%	0%	-3	-20%	21µM*	15µM*
C#CC[N+](C)(C)CCCCCCCCCCCC	?	3%	-88*	-89%	0.65µM*	1.3µM*
COC(=O)c1ccc(CNC(=O)CNC(=O)c2sc3ccccc3c2Cl)cc1	-9%	-7%[0.505 µM]	3	0%	-16%	-14%
COc1ccc(NC(=O)CC2C(=O)N(c3cccc(OC)c3)C(=O)N2Cc2cccnc2)cc1 (stereo not drawn)	-7%	8%	nt	-6%	?	?
O=C(NNC(=O)c1ccc(-n2cncn2)c([N+](=O)[O-])c1)c1cccc(Cl)c1	20%	0%	-9	-4%	6%	-3%
C[C@H]1O[C@@H](n2cnc3c(N)ncnc32)C[C@@H]1OP(=O)(O)OP(=O)(O)OP(=O)(O)O	nt	9%	nt	nt	nt	nt
O=C(COc1ccccc1)Nc1nnc(-c2ccc(F)cc2)o1	-4%	2%	12	-61%	-1%	-14%
CCOc1ccc(NC(=O)CN(C)C(=O)c2cc(-c3ccncc3)nc3ccccc23)cc1OCC	?	-7%[0.505 µM]	-11	-30%	16µM*	?
CCOc1ncccc1C(=O)N1CCN(c2cc(Cl)ccc2C)CC1	?	-1%	2	1%	0.65µM*	0.82µM*
CCCCC(=O)O[C@]1(C(=O)CO)[C@H](C)C[C@H]2[C@@H]3CCC4=CC(=O)C=C[C@]4(C)[C@@]3(F)[C@@H](O)C[C@@]21C	nt	8%	nt	nt	13µM*	19µM*
COc1ccc(Nc2nc3cc(Cl)c(Cl)cc3n3cnnc23)cc1Cl	9%	2%	nt	0%	13µM*	?
O=C(Nc1ccc2nc(-c3cccs3)c(-c3cccs3)nc2c1)N1CCCC1	-2%	0%	nt	-2%	?	?
COc1ccc(/C=C2\SC(=S)N(CCCC(=O)Nc3ccc(O)cc3)C2=O)cc1	?	nt	-59*	-32%	?	?
N#CCCN(C(=O)Nc1ccccc1)C1CCCCC1	11%	nt	21	-2%	3%	2%
CC(=O)Nc1ccc(S(=O)(=O)N2CCN=C2SCc2ccc([N+](=O)[O-])cc2)cc1	-9%	5%	-28	-26%	7.3µM*	12µM*
N#Cc1ccc(CN2CCN(C(=O)CCNS(=O)(=O)c3ccc(F)c(Cl)c3)CC2)cc1	?	0%	-6	-15%	18µM*	?
O=c1[nH]nc(SCCS(=O)(=O)c2ccc(F)cc2)n1-c1ccc2c(c1)OCCO2	-9%	4%	-92*	22%	16µM*	?
CCCCCCCCC/C(=N\O)c1ccccn1	-14%	8%	61	-47%	23µM*	23µM*
Cc1cccc(C(C)C)c1NC(=O)CN(C)Cc1cccc(F)c1	-12%	-6%	-5	-80%	23µM*	?
CCOC(=O)C1CCCN(C(=O)c2cnn(-c3nccc(-c4cc(C)sc4C)n3)c2C)C1 (stereo not drawn)	nt	nt	nt	nt	?	3%[9.04 µM]
Cc1ccc(NC(=O)c2sc3nc[nH]c(=O)c3c2C)cc1Cl	-26%	-1%	nt	-22%	?	-29%
COc1cccc(-c2cnc(C(O)c3ccc(F)cc3)[nH]2)c1 (stereo not drawn)	-14%	nt	21	-2%	-12%	-12%
COc1cccc(O)c1CN1CCC(C(=O)Nc2ccc(Oc3cccnc3)cc2)CC1	4%	7%	5	0%	13µM*	21µM*
CCC1Oc2ccccc2N(CC(=O)NCc2cc(OC)ccc2OC)C1=O (stereo not drawn)	-8%	10%	nt	-2%	13µM*	?
SMILES	TGFb SMAD3 inh	TDP1 inh	IL1B secr inh	HepG2 viability	DT40 TDP1 no CPT	TDP1 cell CPT
CCCCCCN1C[C@@H](n2cc(-c3ccc(F)cc3)nn2)[C@H](O)C[C@@H]1c1ccc(OC)cc1	?	nt	?	-91%	?	?
CC1=C(C(=O)Nc2ccc(C)cc2C)C(c2ccccc2F)n2nc(SCC(=O)c3ccc(C)cc3)nc2N1 (stereo not drawn)	-6%	-1%	nt	-31%	15µM*	18µM*
Cc1onc(-c2ccccc2Cl)c1C(=O)Nc1ccc2c(c1)OCO2	-26%	3%	-16	-5%	-5%	-14%
Cc1ccc2c(c1)C(=O)N1[C@H]3c4cc(Br)ccc4OC[C@@H]3[C@H](c3ccccc3)[C@]1(C)C(=O)N2	-20%	2%	-23	-20%	23µM*	23µM*
Oc1ccc[n+](CC(O)c2ccccc2)c1 (stereo not drawn)	17%	1%	12	2%	2%	19%
CCC1CN(CCNC(=O)c2cn3cc(C)ccc3n2)Cc2cc(OC)ccc2O1 (stereo not drawn)	nt	nt	nt	nt	?	3%[9.04 µM]
Cc1ccc(S(=O)(=O)N(C)C[C@@H]2OCCCC[C@@H](C)Oc3ccc(NS(=O)(=O)c4c(C)noc4C)cc3C(=O)N([C@H](C)CO)C[C@@H]2C)cc1	?	nt	-21	-18%	12µM*	16µM*
CCC(=O)Nc1sc(Cc2ccccc2)c(C)c1C(N)=O	14%	12%	-11	-15%	?	16µM*
CCOC(=O)c1c(C)oc2nc(C)nc(NCC3CCN(Cc4ccc(F)cc4)CC3)c12	-19%	2%	nt	-3%	?	-29%
CCn1cc(CN(C)C(=O)/C=C/c2ccc([N+](=O)[O-])cc2)c(C)n1	3%	2%	0	8%	15µM*	?
CC(C)(C)c1ccc(CN2N=Nc3ccccc3S2(=O)=O)cc1	-13%	9%	-22	11%	7.3µM*	5.8µM*
C[N+]1(CCOC(=O)C2(c3ccccc3)CCCC2)CCCCC1	6%	2%	36	-19%	?	-14%
Cc1cc(NC(=O)CN(C)CCOc2ccccc2)ccc1Br	?	nt	-52*	-28%	18µM*	18µM*
CC(C)=CCc1c(O)cc2occ(-c3ccc4c(c3)OCO4)c(=O)c2c1O	nt	11%[56.1 µM]	nt	nt	?	?
